Experimental findings from ChEMBL document CHEMBL1157539, “Thousands of chemical starting points for antimalarial lead identification” (Nature, 2010) are described below.

In general, Inhibition refers to the share of the control response that was lost under treatment. The low end stands for a response near the control, the high end for a response far below the control.

The test system of one assay is Plasmodium falciparum. Nature of the assay: GSK_TCMDC: Inhibition of Plasmodium falciparum Dd2 in whole red blood cells, using parasite LDH activity as an index of growth. Test compounds present at 2uM. It counts as functional.
Compound `Cc1[nH]c2c(NCc3ccc(F)cc3)nccc2c1C` registered an Inhibition of 0%. In turn, `COc1ccc(CCNCCCCCCNCCc2cccc([N+](=O)[O-])c2)cc1OC.Cl` yielded an Inhibition of 0%. Same read-out and setting: as for `COc1ccc(CNCc2ccc(-c3cccc(-c4nc5ccccc5[nH]4)c3)cc2)cc1.O=C(O)C(F)(F)F`, the figure is 85%; as for `CCN(CC)CCCN(CCCN(CC)CC)c1cc(C)nc(Nc2ccc(Cl)cc2)n1.O=C(O)C(=O)O`, 7%.

Another assay concerns HepG2. Nature of the assay: GSK_TCMDC: Percent inhibition of human HepG2 cell line. Test compounds present at 10uM. It is filed as functional.
For the compound `O=C(NCCCCN1CCC(c2c[nH]c3ccccc23)CC1)c1sc(-c2ccc(C(F)(F)F)cc2)nc1CO`, the Inhibition is 34%.

Take `O=C(O)C(F)(F)F.OCC1CCN(Cc2ccc(-c3cccc(-c4nc5cc(F)ccc5[nH]4)c3)cc2)CC1`: the Inhibition is 14%. Consider `CC(C)[C@H]1CC[C@H](C)C[C@@H]1OC(=O)N[C@@H](Cc1ccc(O)cc1)C(=O)NC1CCN(Cc2ccc(OCCCN(C)C)cc2)C1` (stereo partly specified), for which the Inhibition was 27%. `O=C(NC1CCC1)C1CCN(C(c2ccccc2)c2cc(F)cc(F)c2)CC1` (stereo unspecified) gave an Inhibition of 0%. Take `CCCCCCn1c(Sc2ccc(C#N)c([N+](=O)[O-])c2)nnc1-c1ccccc1`: the Inhibition is given as 23%.

Turning to `Cc1cccc2nc(-c3ccc(-c4cccc(NC(=O)c5cnccc5C(F)(F)F)c4)cc3)[nH]c12`, the Inhibition amounted to 25%.

Take `Cc1ccc(N2CCN(CCCCNC(=O)c3ccc(NC(=O)c4ccc(Cl)cc4)cc3)CC2)c(C)c1`: the Inhibition came out at 30%. `O=C(/C=C/c1ccc(Cl)cc1)NCCCCCN1CCCC(C(=O)Nc2ccc(Cl)cc2)C1` (stereo unspecified) showed an Inhibition of 24%.

For `COc1ccc(-c2cccc(NC(=O)c3cccc(Cl)c3)c2)cc1CN1CCNCC1.O=C(O)C(F)(F)F`, the Inhibition worked out at 29%.

`CCCCCc1ccc(N2C(N)=NC(N)=NC2(C)C)cc1.Cl` returned an Inhibition of 59%. `COc1ccc(CN2CCC(CNCCc3c(Cl)cccc3Cl)CC2)cc1.O=C(O)C(F)(F)F` registered an Inhibition of 45%. On to `O=[N+]([O-])c1ccc(C=NNc2nc(Nc3ccccc3)nc(Nc3ccccc3)n2)o1`, for which the Inhibition was 5%. `COc1cc2ncnc(Nc3ccc(Br)c(Cl)c3)c2cc1OC.Cl` displayed an Inhibition of 22%. The compound `COc1c(C2CCN(CCCCNC(=O)c3ccc(-c4ccc(C(F)(F)F)cc4)c(C(=O)OC(C)C)c3)CC2)ccc2c1CCCC2` showed an Inhibition of 24%. Still for that read-out and setting: with `Cc1cccc2nc(-c3ccc(-c4ccc(CN5CC(C)OC(C)C5)cc4)cc3)[nH]c12.O=C(O)C(F)(F)F` (stereo unspecified) the figure was 37%; with `COc1ccc(CNCC(C)(C)c2nc(-c3ccc(Cl)c(O)c3)c(-c3ccncc3)[nH]2)cc1.Cl`, 76%. In turn, `Cc1cccc2nc(-c3ccc(-c4cccc(CN5CCCC(N)C5)c4)s3)[nH]c12.O=C(O)C(F)(F)F` (stereo unspecified) registered an Inhibition of 17%. The compound `CCc1nc(N)nc(N)c1-c1ccc(F)c(F)c1` came in with an Inhibition of 58%. Consider `Cc1ccc(NC(=O)c2ccc(CN3CCCN(Cc4cccc(Cl)c4)CC3)cc2)cc1C.O=C(O)C(F)(F)F`, for which the Inhibition was 41%. For the compound `Cc1nc2nc(N)nc(N)c2c(C)c1Cc1ccc(C(F)(F)F)cc1.Cl`, the Inhibition is given as 57%.

`Cc1cccc2nc(-c3ccc(-c4ccc(CN5CCC(N)C5)cc4)s3)[nH]c12.O=C(O)C(F)(F)F` (stereo unspecified): the Inhibition was determined as 21%. On to `CN(C)Cc1ccc(-c2ccc3c(Nc4ccc(Oc5ccccn5)cc4)ccnc3c2)o1`, for which the Inhibition is listed as 18%. The compound `Cc1cccc2nc(-c3cccc(-c4ccc(NC(=O)c5ccc(=O)[nH]n5)cc4)c3)[nH]c12` came in with an Inhibition of 18%.

`CCCN(c1ccc(C(F)(F)F)cc1[N+](=O)[O-])S(=O)(=O)C(c1ccccc1)c1ccc(C(F)(F)F)cc1[N+](=O)[O-]` (stereo unspecified) yielded an Inhibition of 0%.

`COC(=O)c1sc(-c2ccc(Cl)cc2)cc1N(CCCN1CCC(N2CCCCC2)CC1)S(=O)(=O)c1ccc(C)cc1` showed an Inhibition of 25%.

Compound `O=C(Nc1ccc(Br)cc1)c1cc(Br)ccc1NS(=O)(=O)c1ccc(C(F)(F)F)cc1` registered an Inhibition of 53%. For the compound `O=C(Nc1ccnc(N2CCCN(Cc3cccc(O)c3)CC2)c1)c1ccc(F)cc1.O=C(O)C(F)(F)F`, the Inhibition came to 12%. As for `CCCOc1cc(O)c(-c2[nH]nc(C)c2Oc2ccccc2)cc1CC`, the Inhibition worked out at 0%. As to `CN(C)Cc1ccc(CN2CCN(CCOc3ccc(-c4ccc(Cl)cc4)cc3)CC2)o1`, the Inhibition is reported as 75%. Regarding `O=C(O)C(F)(F)F.O=S(=O)(NCCN1CCCC1)c1ccc(-c2cccc(CNCc3ccsc3)c2)s1`, the Inhibition was 42%. Take `COc1cc2nc(N3CCC(CNC(=O)c4ccc(-c5ccc(C(=O)N(C)C)cc5OCCN(C)C)cc4)CC3)nc(N)c2cc1OC`: the Inhibition came to 0%. The same measure, in the same setting: as for `CC(C)(C)OC(=O)NCc1ccc(Nc2nnc(-c3cccc(C(=O)NCc4cc(C(F)(F)F)cc(C(F)(F)F)c4)c3)o2)cc1`, the figure is 4%.
